Test results taken from PubChem BioAssay (NCATS).
Active and inactive are the calls of the source. Calls come from the whole dose curve; as a rule, active = well fitted inhibition curve with a large enough effect; inconclusive = small, poorly fitted or top-dose-only effect; inactive = flat fitted curve, though single readings scatter.

These compounds were tested against Luciferin 4-monooxygenase (Photinus pyralis) (UniProt P08659) (assay: Primary firefly luciferase (FLuc) qHTS assay for identification of artifact compounds. (AID 1845220; note: nearly all actives have a fitted effect of over 60% in size;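 for activity change, negative = inhibition: plate controls were DMSO vehicle for no effect and no enzyme for full effect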)). Details: purified firefly luciferase, luminescence, 5 min; series mostly up to 54.1 µM; activity change, negative = inhibition: at the top concentration.
Procedure, shortened: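 Reaction readout was CCD-imaged luminescence, taken 5 min after adding 10 nM purified firefly enzyme to compound-treated wells holding 10 uM luciferin and ATP in pH 7.6 buffer.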
Potency is the fitted concentration of half-maximal effect.

| SMILES | activity change, negative = inhibition | outcome | Potency |
| --- | --- | --- | --- |
| NS(=O)(=O)c1cc(Cl)c(Cl)c(S(N)(=O)=O)c1 | 3.2% (inactive) | – | – |
| COc1cc2ncnc(Nc3cc(Br)c(O)c(Br)c3)c2cc1OC | – | inactive | – |
| CN[C@@H](C)[C@H]1[C@H](O)C[C@@]2(C)[C@@H]3CC[C@H]4C(C)(C)[C@@H](NC)CC[C@@]45C[C@@]35CC[C@]12C | 1.81% [at 11.6 µM] (inactive) | – | – |
| Cn1c(=O)c(-c2c(Cl)cccc2Cl)cc2cnc(Nc3cccc(C(=O)O)c3)nc21 | – | – | 379 nM (active) |
| Cc1cnc(Nc2cccc(CN3CCOCC3)c2)nc1Nc1cccc(S(=O)(=O)NC(C)(C)C)c1 | -8.06% (inactive) | – | – |
| c1cc(OCCN2CCCCC2)cc(-c2n[nH]c3ccc(-c4ncn[nH]4)cc23)c1 | – | inactive | – |
| O[C@@H](COc1cccc2ncccc12)CN1CCN(C2c3ccccc3[C@@H]3[C@H](c4ccccc42)C3(F)F)CC1 (some centres not stated) | 2.22% (inactive) | – | – |
| CNc1nc(Nc2ccc(C(=O)N3CCOCC3)cc2OC)ncc1Cl | -20.5% (inactive) | – | – |
| Cc1cccc2c1CC[C@H](CN1CCC(c3c(Cl)cccc3Cl)CC1)C[C@@H]2O | -8.59% (inactive) | – | – |
| CC1(C)CC(=O)c2c(C(F)(F)F)nn(-c3ccc(C(N)=O)c(NC4CCC(O)CC4)c3)c2C1 (configuration not stated) | 2.34% (inactive) | – | – |
| Cc1csc(-c2nnc(Nc3ccc(Oc4ncccc4-c4ccnc(N)n4)cc3)c3ccccc23)c1 | – | inactive | – |
| COC(=O)N1CCN(Cc2cccc(NC(=O)Nc3ccc(C)nc3)c2F)CC1 | -5.1% (inactive) | – | – |
